# GC-A act = GC-A (human) enzyme activation | P16066 | activation, % at 10 µM | HEK293 GC-A cells, cGMP TR-FRET, EC30 ANP; 0% at EC30 ANP, 100% saturating ANP | actives 0.14% (n = 370,000); in the data active = activation above about 40%
# Target sequence (P16066 whole entry, looked up): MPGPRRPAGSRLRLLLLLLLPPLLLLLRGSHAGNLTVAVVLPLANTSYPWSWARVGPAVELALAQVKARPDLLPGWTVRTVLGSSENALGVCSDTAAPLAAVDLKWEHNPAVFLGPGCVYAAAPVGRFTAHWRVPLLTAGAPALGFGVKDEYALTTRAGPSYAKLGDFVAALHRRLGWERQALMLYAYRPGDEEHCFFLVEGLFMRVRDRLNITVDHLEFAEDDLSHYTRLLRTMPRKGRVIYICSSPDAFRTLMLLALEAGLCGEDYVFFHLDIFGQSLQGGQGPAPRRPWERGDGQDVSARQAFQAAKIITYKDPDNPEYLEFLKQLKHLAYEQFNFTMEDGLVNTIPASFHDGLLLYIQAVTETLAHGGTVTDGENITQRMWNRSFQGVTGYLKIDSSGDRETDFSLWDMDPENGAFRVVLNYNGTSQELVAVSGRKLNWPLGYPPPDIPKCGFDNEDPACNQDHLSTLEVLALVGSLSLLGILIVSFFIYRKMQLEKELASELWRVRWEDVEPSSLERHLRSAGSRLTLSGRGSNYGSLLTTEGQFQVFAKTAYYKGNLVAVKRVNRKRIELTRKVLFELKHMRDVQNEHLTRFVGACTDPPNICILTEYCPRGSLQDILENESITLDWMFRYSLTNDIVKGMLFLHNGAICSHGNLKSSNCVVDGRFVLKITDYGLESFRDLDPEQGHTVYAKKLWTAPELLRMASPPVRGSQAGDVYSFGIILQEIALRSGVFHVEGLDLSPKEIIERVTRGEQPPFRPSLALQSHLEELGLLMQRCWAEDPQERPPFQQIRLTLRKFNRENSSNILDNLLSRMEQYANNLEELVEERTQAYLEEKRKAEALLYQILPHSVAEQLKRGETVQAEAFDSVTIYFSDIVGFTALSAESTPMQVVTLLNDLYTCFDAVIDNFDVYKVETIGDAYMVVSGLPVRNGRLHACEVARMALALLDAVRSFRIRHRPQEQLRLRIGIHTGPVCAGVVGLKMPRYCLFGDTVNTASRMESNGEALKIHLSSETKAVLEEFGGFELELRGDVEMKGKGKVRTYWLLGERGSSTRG
# Granule exo inh = lytic granule exocytosis inhibition | TALL-104 LAMP-1 surface exposure, flow cytometry; cells stimulated with thapsigargin and PMA | inhibition, % at 10 µM | actives 0.66% (n = 360,000) | AID 651702;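 active = inhibition above about 55%, limit read from the data; inconclusive = no clear call, values can overlap the other calls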
# NPR2 activator = GC-B (human) receptor activation | actives 0.11% (n = 370,000) | HEK293-GC-B cells, CNP EC30, cGMP TR-FRET; 0% at EC30 CNP, 100% saturating CNP | P20594 | AID 1920062 | activation, % at 10 µM;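 active = activation at 10 µM reaching about 35% in either raw or pattern-adjusted values, limit read from the data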
# Myeloid diff 2 = myeloid differentiation induction | calls only at 10 µM | actives 1% (n = 360,000) | ER-HoxA9 myeloid progenitors, lysozyme-GFP differentiation, flow cytometry | AID 624256;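 active = normalized GFP-positive differentiation at or above the plate's own cutoff, the solvent-only control mean plus 3 SD; inconclusive = no clear call, values can overlap the other calls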;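 also: cells exposed to compound for four days before flow analysis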
# Myeloid diff CP1 = compounds promoting myeloid differentiation; shares compounds with Myeloid diff 2; ER-HoxA9 myeloid progenitors, GFP/Mac1 double-positive flow; calls only; actives 2% (n = 2,300); AID 651706;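 active = share of green or green-and-red cells above 9 and 9% in run 1 or 4 and 3% in run 2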
# GFP autofluor = compound fluorescence in myeloid differentiation counter-screen; shares compounds with Myeloid diff 2; ER-HoxA9 myeloid progenitors, no estrogen, GFP autofluorescence flow cytometry; vehicle wells 0%, positive control 100%; fluorescence response, % (concentration not given with the values); actives 7.4% (n = 2,300);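 active = over 5% cells positive for green fluorescent reporter, or over 2% positive for both it and APC stain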;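 also: range taken on the double positive population between DMSO and positive control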
# * = called active by the depositor; i = inactive; ? = inconclusive; . = not tested or not shown; + = active, no number. Most compounds without a hit are left out; they make up all but 1.8% or so of the library.
SMILES,GC-A act,Granule exo inh,NPR2 activator,Myeloid diff 2,Myeloid diff CP1,GFP autofluor
CCOC(=O)c1csc(NC(=O)CSc2nnnn2-c2ccc(OC)cc2)n1,1.7,-2.9,5.3,i,.,.
CC(=O)Nc1sc2c(c1-c1nc3ccccc3s1)CCCN(C(C)C)C2,8.7,.,0.8,.,.,.
CN(C)S(=O)(=O)c1ccc(C(=O)Nc2ccccc2F)cc1,4.7,-1.2,-5.5,i,.,.
CC1(C)NC(=O)N(CCCCOc2ccc(Cl)cc2)C1=O,15.5,0.2,6.9,i,i,0.0
Cc1cc(/C=N/NC(N)=S)c(C)n1-c1ccc(Br)cc1,-42.8,0.4,-7.3,i,.,.
O=C(N/N=C\CCc1ccccc1)c1ccco1,1.9,-3.0,4.1,i,i,0.3
CCCNS(=O)(=O)c1cccc(C(=O)NC2CCCc3ccccc32)c1 (stereo not given),-1.7,-4.4,11.9,i,i,0.3
COc1cc(C(=O)N=c2sccn2C)c([N+](=O)[O-])cc1OC,-5.4,9.9,1.3,i,.,.
O=C(COC(=O)/C=C/c1ccc(S(=O)(=O)N2CCOCC2)cc1)Nc1ccccc1F,-1.9,4.3,-4.2,i,.,.
CCCN(CC(=O)Nc1ccccc1OC)C(=O)CN1C(=O)NC2(CCCCC2)C1=O,5.0,6.1,2.5,+,i,0.0
Cc1cc(=O)n2c3ccccc3n(CC(O)CN3CCCCC3)c2c1C#N (stereo not given),-1.6,-0.2,1.4,+,i,0.0
CCOc1ccccc1CN(Cc1ccco1)S(=O)(=O)c1ccc(-n2cnnn2)c(OC)c1,-5.3,12.8,-6.5,+,i,0.0
O=C(NCCN1CCOCC1)N1CCOCC1,-2.7,-4.4,3.7,i,i,0.0
Cc1ccc2c(c1)-c1c(cnn1CC(=O)NCCc1cccc(F)c1)CO2,-3.9,.,5.7,.,.,.
N#C/C(=C\c1cccnc1)C(=O)NC1CCCCC1,18.1,-2.8,1.5,+,i,0.8
O=c1[nH][nH]c2c1[C@@H](c1ccc(F)cc1)O[C@H](CCOCc1ccccc1)C2,1.4,3.4,6.2,i,.,.
COc1ccccc1NS(=O)(=O)c1cccc(C(=O)N(C)Cc2cccs2)c1,-0.4,-1.9,1.5,i,.,.
COC(=O)c1cc2c(=O)c3ccccc3oc2nc1/C=C/N(C)C,3.4,3.6,-7.2,+,+,1.1
CN(C)S(=O)(=O)NCC1CCCN(Cc2cc3ccccc3s2)C1 (stereo not given),2.7,-5.8,3.4,i,i,0.3
CCSCCC(NC1=CC(=O)CC(C)(C)C1)C(=O)O (stereo not given),-7.2,-0.9,-8.8,+,i,0.3
O=C(Cn1cccc1C(=O)c1ccccc1)NCc1cccs1,-1.8,-2.2,6.9,i,i,0.3
COCCN1C(=O)COc2ccccc2C1C(=O)NCc1ccccc1 (stereo not given),-3.0,-3.1,-2.2,i,.,.
CCCc1[nH]n(-c2ccc(F)cc2)c(=O)c1C=Nc1cccc(F)c1,-6.2,-1.7,-7.4,i,i,1.6
COC(=O)CCCCCN1C(=O)NC(c2ccccc2)C(C(=O)OCc2ccccc2)=C1C (stereo not given),-7.9,-0.6,-13.2,i,i,0.7
COc1ccc2c(c1OC)C(=O)N(c1ccc3c(c1)CCC3)C2=O,1.1,-0.1,-0.9,i,i,0.2
SMILES,GC-A act,Granule exo inh,NPR2 activator,Myeloid diff 2,Myeloid diff CP1,GFP autofluor
O=c1[nH]c(SCc2ccccc2)nc2c1sc1ccccc12,-1.1,6.2,4.6,+,i,0.0
N#CCC(=O)Nc1ccc(C(=O)NCCC(c2ccccc2)c2ccccc2)cc1,-6.4,-1.9,3.9,+,i,0.0
CC(C)CCN1C(=O)COc2ccccc2C1c1nnnn1-c1ccc2c(c1)OCCO2 (stereo not given),-5.7,.,0.5,.,.,.
O=C(O)CN(c1ccccn1)S(=O)(=O)c1ccc(Cl)cc1,0.9,-1.5,3.9,+,i,1.1
COc1ccc(C2Nc3cccc(O)c3C(=O)N2Cc2ccccc2)cc1COc1ccc(NC(C)=O)cc1 (stereo not given),-6.5,5.2,-5.3,i,.,.
COc1cc(N=c2ssnc2Cl)cc(OC)c1,10.6,-1.1,8.9,i,.,.
COC(=O)[C@]12C[C@H](CC(=O)NCc3cccc4ccccc34)C(=O)N(Cc3ccco3)C1=C[C@H](C(C)C)O[C@@H]2C1CC1,-4.8,.,-7.5,.,.,.
O=c1cc(-c2ccc(O)c(O)c2)oc2cc(O)c([C@@H]3O[C@H](CO)[C@@H](O)[C@H](O)[C@H]3O)c(O)c12,-5.1,3.5,-4.7,i,.,.
